In the supplement of paper PMC12819154, “High-throughput peptide-centric local stability assay extends protein–ligand identification to membrane proteins, tissues and bacteria” (Nature Structural & Molecular Biology, 2025):

target: UniProt P0AEZ1; assay: log2 fold change of tryptic peptide abundance, ligand vs vehicle (limited proteolysis) (log2 ratio); higher = more trypsin-susceptible (destabilized); conditions: peptide sequence: DYWNNGIR; peptide start residue: 105; ligand concentration: 5 mM; sample: E. coli desalted lysate; replicate design: treated before aliquoting
Experimental: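 HT-PELSA: desalted E. coli K-12 BW25113 lysate (with 12 mM MgCl2) incubated with 5 mM ATP (pH 7) or water for 30 min at 25 C, then a 4 min trypsin pulse at 22 C. Peptides were quantified by DIA-MS (4 replicates). Value is the peptide log2 fold change (treated/control); negative = stabilized. Scale: negative = ligand-stabilized region.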
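Further: lysate desalted by size exclusion to strip endogenous ATP, peptide intensities built from DIA-NN precursor signals, and peptides missing any value discarded before comparison.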

Sequence of UniProt P0AEZ1 (P0AEZ1 whole entry): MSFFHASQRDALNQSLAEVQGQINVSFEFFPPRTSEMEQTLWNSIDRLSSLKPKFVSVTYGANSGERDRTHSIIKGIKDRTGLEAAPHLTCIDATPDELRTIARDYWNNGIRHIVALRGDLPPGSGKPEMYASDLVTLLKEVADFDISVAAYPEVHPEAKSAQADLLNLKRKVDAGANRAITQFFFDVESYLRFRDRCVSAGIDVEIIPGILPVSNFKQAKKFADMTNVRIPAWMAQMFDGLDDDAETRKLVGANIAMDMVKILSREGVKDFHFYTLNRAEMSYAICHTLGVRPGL

SMILES | log2 fold change
Nc1ncnc2c1ncn2[C@@H]1O[C@H](COP(=O)(O)OP(=O)(O)OP(=O)(O)O)[C@@H](O)[C@H]1O [adenosine 5'-triphosphate] | -1.01
